Measurements from paper PMC5540273 (PLoS ONE, 2017).
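Note: KINOMEscan kinase panel screen.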

What follows are compounds tested on T1, ADCK3. Conditions: concentration: 1 μM, replicates: in singlicate; n = 1.
T1 construct: gene CABC1
For `Cc1ccc(C(=O)N2CC[C@@H](O)C2)cc1-n1c(C)cc(OCc2ccc(F)cc2F)c(Br)c1=O`, the “%Inh” value was 0%. In the case of `c1ccc(Oc2ccc(Nc3ccnc4cc(-c5ccc(CNCCN6CCOCC6)o5)ccc34)cc2)nc1` [GW567145], the “%Inh” value is reported as 2%. `CC(C)c1nc(-c2cccc(NS(=O)(=O)c3c(F)cccc3F)c2F)c(-c2ccnc(Nc3ccc(N4CCOCC4)nc3)n2)s1` [GSK2008607] was tested, and the “%Inh” value was 100%. With `c1ccc(-c2cnc3nccnn23)cc1` [AH20685] the “%Inh” value was 0%. `CCn1c(-c2nonc2N)nc2c(C#CC(C)(C)O)nc(OC[C@H](N)c3ccccc3)cc21` [GSK943949] was tested, and the “%Inh” value was 0%. With `CSc1cccc2c(-c3ccncn3)c(-c3ccc(F)cc3)nn12` [GW514786] the “%Inh” value was 68%. `FC(F)(F)c1ccc(/C=C/c2cncnc2Nc2ccc3[nH]c(Cc4ccccc4)nc3c2)cc1` [GW709199] was tested, and the “%Inh” value was 18%. With `C[C@@H](Oc1cc(-n2cnc3cc(-c4ccnc(NCCS(C)(=O)=O)c4)ccc32)sc1C(N)=O)c1ccccc1Cl` [GSK907232] the “%Inh” value was 25%. For `O=C(Nc1n[nH]c2cc(-c3ccoc3)ccc12)C1CC1` [SB-738481], the “%Inh” value was 0%. With `CC(C)(C)c1ccc2nccc(Nc3cccc(O)c3)c2c1` [GW856795] the “%Inh” value was 0%. For `Cl.Cl.NCC(NC(=O)c1cc(-c2ccccc2)c(-c2ccnc3[nH]ccc23)s1)c1ccccc1` (stereo not shown) [GSK1321561], the “%Inh” value was 95.3%. In the case of `CCc1ccc(-c2ccc3c(c2)-c2c(cnn2C)S(=O)(=O)N3C)cc1`, the “%Inh” value is reported as 0%. `Cl.Cl.NCC(NCc1ccc(-c2ccnc3[nH]ccc23)s1)c1ccccc1` (stereo not shown) [GSK1321565] was tested, and the “%Inh” value was 25%. For `Cl.NC(=O)c1cccc(Nc2nccc(Nc3ccc(Oc4c(Cl)cccc4Cl)c(Cl)c3)n2)c1` [GW659009], the “%Inh” value was 0%. In the case of `Cc1ccc(C)c(NC(=O)NC2CCN(c3ccnc(Nc4ccc(F)cc4)n3)C2)c1` (stereo not shown) [GSK1379720], the “%Inh” value is reported as 0%. With `COC(=O)Nc1nc2cc(Oc3ccc(NC(=O)Nc4cc(C(F)(F)F)ccc4F)cn3)ccc2[nH]1.Cl.Cl` [GW681170] the “%Inh” value was 2%. With `Cn1cc(-c2[nH]c3cc(NC(=O)[C@H](N)C4CCCCC4)cc4c3c2C=NNC4=O)cn1` the “%Inh” value was 0%. With `CCn1c(-c2nonc2N)nc2c(C#CC(C)(C)O)ncc(OCCCCN)c21.O=C(O)C(F)(F)F.O=C(O)C(F)(F)F` [GSK507274] the “%Inh” value was 26%. With `NCCCC(NC(=O)c1cc(Br)c(-c2ccnc3[nH]ccc23)s1)c1ccccc1.O=C(O)C(F)(F)F.O=C(O)C(F)(F)F` (stereo not shown) [GSK1287544] the “%Inh” value was 20%. In the case of `Cc1ccc(C(=O)Nc2ccc(Nc3ccnc4cc(-c5nccs5)ccc34)cc2O)cc1.Cl` [GW494702], the “%Inh” value is reported as 1%. `CN(C)S(=O)(=O)c1cc(-c2ccc3nccc(-c4cccc(S(N)(=O)=O)c4)c3c2)cnc1N` [GSK1669921] was tested, and the “%Inh” value was 16%. In the case of `COc1ccc(Nc2nccc(NCCNC(=O)c3cc4ccccc4s3)n2)cc1` [GSK1379896], the “%Inh” value is reported as 10%. In the case of `Cc1ccc(F)c(C(=O)Nc2cccc(-c3nn4ccccc4c3-c3ccnc(Nc4cccc(F)c4)n3)c2)c1F` [GSK361061], the “%Inh” value is reported as 0%. For `Nc1n[nH]c2cnc(-c3ccccc3)cc12` [SB-642124], the “%Inh” value was 19%. For `Cc1cccc(NC(=O)Nc2ccc(Oc3ncnc4ccn(C)c34)cc2)c1`, the “%Inh” value was 0%. For `COc1cc2c(cc1OCCN1CCNCC1)ncc1c3ccc(C#N)cc3[nH]c21`, the “%Inh” value was 13%. `Fc1ccc(-c2ncn(C3CCNCC3)c2-c2ccnc(Oc3ccc(-c4ccccc4)cc3)n2)cc1` [SB-245391] was tested, and the “%Inh” value was 0%. For `CC(=O)Nc1nc2cnc(Nc3cc(NC(=O)c4cccc(C5(C#N)CC5)c4Cl)ccc3C)nc2s1`, the “%Inh” value was 0%. In the case of `O=C(O)C(F)(F)F.O=C(O)C(F)(F)F.O=c1[nH]ccc2nc(N[C@@H]3CCCNC3)nc(Nc3ccc(S(=O)(=O)N4CCOCC4)cc3)c12` [GSK2177277], the “%Inh” value is reported as 0%. In the case of `Oc1cc(Nc2ccnc3cc(I)ccc23)ccc1F` [GW552771], the “%Inh” value is reported as 19%. For `COc1cccc(C(=O)Nc2cccc(Oc3ccc4nc(NC(=O)C5CC5)cn4n3)c2)c1`, the “%Inh” value was 10%. `O=C(Nc1cccc(Oc2ccc3nc(NC(=O)C4CC4)cn3n2)c1)c1ccccc1C(F)(F)F` was tested, and the “%Inh” value was 3%. For `Clc1ccc(-c2nn3ncccc3c2-c2ccnc(Nc3ccc4c(c3)OCCO4)n2)cc1` [GW829116], the “%Inh” value was 16%. In the case of `O=C(Nc1cccc(-c2nn3ccccc3c2-c2ccnc(Nc3cccc(F)c3)n2)c1)c1c(F)ccc(F)c1Cl` [GSK357952], the “%Inh” value is reported as 16%. `COC(=O)Nc1nc2ccc(Oc3ccc(NC(=O)Nc4cc(C(F)(F)F)ccc4F)cc3)cc2n1C.Cl` [GW692089] was tested, and the “%Inh” value was 0%. `O=C(Nc1cccc(-c2nn3ncccc3c2-c2ccnc(Nc3ccccc3)n2)c1)c1c(F)cccc1F` [GSK198271] was tested, and the “%Inh” value was 3%. `CN1CCN(CCCNc2nccc(-c3c(-c4ccc(F)cc4)nn4cc(C(F)(F)F)ccc34)n2)CC1` [GW621581] was tested, and the “%Inh” value was 70%.
